Inhibition data for 67 molecules are collected here from PubChem BioAssay AID746 (The Scripps Research Institute Molecular Screening Center, 2007).

Structures are written as SMILES. Out of some 60,000 compounds screened, about 370 (0.62%) were called active. Rule as the data show it: active = inhibition above about 17%; inactive = the rest. The entries come from a sample that favours actives as a whole.

For this assay, the target named is Mitogen-activated protein kinase 10 (Homo sapiens) (UniProt P53779). Nature of the assay: JNK3 kinase activity inhibitors, primary screen, biochemical, human, purified enzyme (AID 746).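 Also: 0% = DMSO and 100% = reference inhibitor.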 The note with it: HTS, at 8 µM, active compounds read high.
Sequence of Mitogen-activated protein kinase 10 (Homo sapiens) (P53779 whole entry, looked up): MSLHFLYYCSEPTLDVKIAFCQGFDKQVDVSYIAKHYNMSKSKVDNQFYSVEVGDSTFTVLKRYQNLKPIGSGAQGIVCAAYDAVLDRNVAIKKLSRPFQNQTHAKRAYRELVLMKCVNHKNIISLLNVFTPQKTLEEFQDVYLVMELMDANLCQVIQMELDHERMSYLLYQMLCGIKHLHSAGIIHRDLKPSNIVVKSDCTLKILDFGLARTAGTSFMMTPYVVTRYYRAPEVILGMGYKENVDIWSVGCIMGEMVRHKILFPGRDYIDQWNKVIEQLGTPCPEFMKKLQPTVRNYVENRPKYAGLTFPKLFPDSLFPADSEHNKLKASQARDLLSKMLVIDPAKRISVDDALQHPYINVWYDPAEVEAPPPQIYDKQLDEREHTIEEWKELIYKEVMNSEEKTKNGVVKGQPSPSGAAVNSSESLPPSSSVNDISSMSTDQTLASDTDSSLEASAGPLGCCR
The inhibition is the drop in the measured response relative to a control, in per cent. `O=C(O)Cc1ccc(NC(=O)C2CCCCC2C(=O)O)cc1` (configuration not stated): the inhibition was 3.04% (inactive).
For the molecule `COc1cc(Br)cc(/C=N/c2ncn[nH]2)c1O`, the inhibition was -2.89% (inactive).
With `CCCc1cc(=O)[nH]c(SCC(=O)OCc2ccccc2)n1` the figure was -3.94% (inactive); with `O=C(CSc1nnc(-c2ccco2)o1)NCC(=O)c1ccccc1`, -0.03% (inactive); with `COc1ccccc1NC(=O)CSc1nnc(Cn2nnc(-c3ccccc3)n2)n1-c1ccccc1`, -0.28% (inactive).
The figure for `Oc1ccc2nc(Cc3ccccc3)[nH]c2c1` is 5.45% (inactive).
With `NC(=O)CSc1c[nH]c2ccccc12` the figure was 6.99% (inactive).
`COC(=O)c1cc(C(=O)CSc2nc(C)cc(C)n2)ccc1O`: the inhibition was 1.84% (inactive).
The figure for `O=C(CCN1C(=O)c2ccccc2C1=O)Nc1ccncc1` is 0.63% (inactive); for `Cc1ccc2oc(=O)c3cnn(CC(=O)N4CCN(c5ccccn5)CC4)c3c2c1` it is 37.2% (active).
As for `Cc1cccn2c(=O)c3cc(C(=O)N4COCC4(C)C)n(C)c3nc12`, the inhibition was 5.99% (inactive).
The figure for `O=C(C1CCN(c2nnc(-n3cccc3)s2)CC1)N1CCc2ccccc2C1` is -2.74% (inactive).
The figure for `COc1ccc(-c2nc3n(c2Br)CCC3)cc1` is -4.37% (inactive); for `O=C(CN1CCN(C(=O)c2cccc(F)c2)CC1)Nc1ccccc1F` it is -3.2% (inactive); for `CCc1ccc(-c2nnn(Cc3nc4ccccc4s3)n2)cc1` it is -6.35% (inactive).
The figure for `Cc1nnc(NC(=O)CSc2nccn2-c2cccc(C)c2C)s1` is -4.27% (inactive).
With `O=C(CSc1nnc(Cc2ccccc2)n1-c1ccccc1)N1CCOCC1`, the inhibition is -3.48% (inactive).
With `Nc1nnc(C2CCCC2)s1` the figure was -0.19% (inactive); with `O=c1c2c(nc3n1CCCCC3)sc1c(O)cccc12`, 19.3% (active); with `Brc1ccc(OCCn2ccnc2)cc1`, 1.14% (inactive).
The figure for `Cc1ccn2cc(-c3nonc3C)cc2c1` is 2.16% (inactive).
For the molecule `Cc1ccc(Oc2ccc(N)cc2)cc1`, the inhibition was 6.53% (inactive).
With `Cn1cccc1C(=O)Nc1nccs1`, the inhibition is 3.03% (inactive).
`C=C(C)Cn1c(N2CCCC2)nc2c1c(=O)[nH]c(=O)n2C`: the inhibition was 2.48% (inactive).
With `Nc1nonc1C(=O)NCCc1ccccc1` the figure was 2.83% (inactive); with `NC(=O)c1ccccc1NC(=O)c1ccccc1F`, 13.4% (inactive).
With `CCN(CC)S(=O)(=O)c1ccc2nc(COC(=O)c3n[nH]c4ccccc34)[nH]c2c1` the figure was 95.8% (active); with `CN(c1nc2ccccc2n2c(-c3ccco3)nnc12)S(=O)(=O)c1ccccc1`, -4.26% (inactive).
Take `COc1cccc(OCC(=O)Nc2ccccc2C(N)=O)c1`: the inhibition is 26.1% (active).
As to `CCOC(=O)CSc1nnc(NC(=O)c2cccc(S(=O)(=O)N3CCCCC3)c2)s1`, the inhibition is -2.01% (inactive).
With `OCCCN1c2ccccc2Nc2nnc(-c3ccccc3)cc21`, the inhibition is 31.6% (active).
The figure for `CCOC(=O)C1CCCN(C(=O)Cn2ncc3c(=O)oc4ccc(C)cc4c32)C1` (configuration not stated) is 0.71% (inactive).
As for `Cc1cc(/C=N/n2cnnc2)c(C)n1-c1cccc(C(=O)O)c1`, the inhibition is 0.73% (inactive).
Regarding `CC(C)Cc1cc(C(=O)Nc2cc(Br)ccc2O)no1`, the inhibition was -4.9% (inactive).
Take `O=P(c1cccs1)(c1cccs1)c1cccs1`: the inhibition is -3.85% (inactive).
With `Cc1ccsc1C(=O)OCC(=O)c1cc(C)n(CC2CCCO2)c1C` (configuration not stated) the figure was 1.34% (inactive); with `O=C(Nc1cc(C(F)(F)F)ccc1Cl)c1cc(C2CC2)on1`, 4.08% (inactive); with `CCOC(=O)c1ccccc1NC(=O)CC1Nc2ccccc2NC1=O` (configuration not stated), -0.55% (inactive).
Turning to `COc1ccccc1-c1c(C)nn2c(C)c(C(C)=O)cnc12`, the inhibition is 0.53% (inactive).
Turning to `Cc1nc2c(-c3ccc(F)cc3)c(C)nn2c(C)c1CCC(=O)N1CCN(c2ccccn2)CC1`, the inhibition is 1.08% (inactive).
With `CCc1ccccc1N(CC(=O)N1CCN(c2ccccc2F)CC1)S(C)(=O)=O` the figure was 2.83% (inactive); with `CCCn1c(SCC(=O)Nc2c(C)cccc2C)nnc1C(C)C`, -2.91% (inactive).
In the case of `Cn1c(=O)c2c(nc(SCCNS(=O)(=O)c3ccccc3)n2C)n(C)c1=O`, the inhibition was -3.56% (inactive).
The figure for `Cc1ccsc1CNn1cnnc1SCc1ccccc1F` is -1.56% (inactive); for `Cc1ccnc(N2CCN(C(=O)CSc3nc4ccccc4nc3N3CCCCC3)CC2)c1` it is 6.1% (inactive).
The figure for `O=C(Nc1cccc2cccnc12)c1cccc(N2C(=O)CCC2=O)c1` is 4.05% (inactive); for `CCOc1ccc2nc(N3CCCN(C(=O)Nc4ccccc4C)CC3)c(C#N)cc2c1` it is 0.49% (inactive); for `COC(=O)c1c(NC(=O)CCN2CCOCC2)sc2c1CCCC2` it is -3.4% (inactive).
On to `Cc1cccc2cc(C#N)c(N3CCCC3)nc12`, for which the inhibition was 2.01% (inactive).
In the case of `C=CCN(c1ccc(C(N)=O)cc1)S(C)(=O)=O`, the inhibition is 4.4% (inactive).
The figure for `CC(=O)c1sc2nc(SCC(=O)N3CCCCC3)[nH]c(=O)c2c1C` is 19.7% (active); for `CCOCCCNS(=O)(=O)Cc1ccccc1` it is 1.76% (inactive); for `Cc1cccc(NC(=O)CSC(N)=O)c1C` it is -3.12% (inactive).
`CCCC(=O)Nc1ccc2c(c1)nc1n2CCSC1`: the inhibition is -5.4% (inactive).
The figure for `CCOC(=O)N1CCN(S(=O)(=O)c2cc3c(cc2C)NC(=O)CO3)CC1` is 1.04% (inactive).
With `COC(=O)c1cccc(NC(=O)CN2CCC(NC(=O)c3cc(OC)c(OC)c(OC)c3)CC2)c1` the figure was 79.2% (active); with `CCN=C1SC(CC(=O)Nc2ccc(C)cc2)C(=O)N1CC` (configuration not stated), 0.86% (inactive).
With `O=C(O)c1cccc2c1C(=O)N(C1CCCCC1)C2` the figure was -0.07% (inactive); with `CCC(C)NC(=O)N[C@@H](CCSC)C(=O)O` (some centres not stated), 1.22% (inactive).
Take `COc1ccc(Cn2cccc(NC(=O)Nc3ccc(C#N)cc3)c2=O)cc1`: the inhibition was 2.85% (inactive).
`O=C1NC2(CCCCC2)N=C1c1ccccc1`: the inhibition was 0.31% (inactive).
The figure for `CCOc1cc2c(cc1OCC)C(C(=O)O)C(c1ccc(OC)c(O)c1)N(C)C2=O` (configuration not stated) is -0.42% (inactive).
The figure for `Cc1cc(C)n(C(=O)c2ccc(S(=O)(=O)N3CCCC3)cc2)n1` is 5.94% (inactive).
Take `Fc1c(F)c(C(F)(F)F)c(F)c(F)c1N1CCN(c2ccc3nnc(C(F)(F)F)n3n2)CC1`: the inhibition was -2.37% (inactive).
With `CCC1SC2=NCCN2C1(O)c1ccc(Cl)cc1` (configuration not stated) the figure was -0.2% (inactive); with `COCCCn1c2nc3ccccc3nc2c2c(=O)n(Cc3ccc(Cl)cc3)c(C)nc21`, 3.15% (inactive).
On to `COc1ccc(-c2cc(C(=O)NC(C(=O)O)C(C)C)c(C)o2)cc1OC` (configuration not stated), for which the inhibition was 1.2% (inactive).
